# The full data set covers some 8,800 targets. This sample favours those with a hit. About 0.5% of all pairs of compound and target were hits. Unmarked numbers belong to inactive results.
# Legend:
# Assay in all cases: log2 fold change, soluble protein after heating vs DMSO (PISA); higher = thermal stabilisation; K562 lysate, 10 uM; active = over 0.2 and 3.5 SD of the protein, either way, in both replicates (recomputed)
# [1] = compound: NCC(=O)Nc1ccc(-n2nc(C(F)(F)F)cc2-c2ccc3c(ccc4ccccc43)c2)cc1
# In short: (§1)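 Thermal stability, expressed as log-two fold change relative to solvent controls, is given from duplicates. Crude K562 extract in PBS pH 7.4 with 1 mM MgCl2, at 1 mg/mL protein, was treated with 10 μM compound for 30 min and heated in aliquots for 3 min across 48°C-58°C. After pooling, adjustment to 0.5% NP-40 at 4°C and centrifugation at 21,000xg for 90 min, supernatant protein was measured by TMTpro 16plex LC-MS/MS with channel sums equalised.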
# [2] = compound: O=C(CCCCCCC(=O)Nc1ccccc1)NO [vorinostat]
# In short: as §1
# [3] = compound: O=C(O)c1ccc2c(c1)nc(Nc1cccc(Cl)c1)c1ccncc12 [silmitasertib]
# In short: as §1
# [4] = compound: O=C1NC(=O)C(c2cnc3ccccn23)=C1c1cn2c3c(cc(F)cc13)CN(C(=O)N1CCCCC1)CC2
# In short: as §1
# [5] = compound: c1cn2cc(-c3ccc4cn[nH]c4c3)nc(Nc3ccc(N4CCOCC4)cc3)c2n1 [entospletinib]
# In short: as §1
# Chain of UniProt Q8IWV2 (Q8IWV2 whole entry, looked up): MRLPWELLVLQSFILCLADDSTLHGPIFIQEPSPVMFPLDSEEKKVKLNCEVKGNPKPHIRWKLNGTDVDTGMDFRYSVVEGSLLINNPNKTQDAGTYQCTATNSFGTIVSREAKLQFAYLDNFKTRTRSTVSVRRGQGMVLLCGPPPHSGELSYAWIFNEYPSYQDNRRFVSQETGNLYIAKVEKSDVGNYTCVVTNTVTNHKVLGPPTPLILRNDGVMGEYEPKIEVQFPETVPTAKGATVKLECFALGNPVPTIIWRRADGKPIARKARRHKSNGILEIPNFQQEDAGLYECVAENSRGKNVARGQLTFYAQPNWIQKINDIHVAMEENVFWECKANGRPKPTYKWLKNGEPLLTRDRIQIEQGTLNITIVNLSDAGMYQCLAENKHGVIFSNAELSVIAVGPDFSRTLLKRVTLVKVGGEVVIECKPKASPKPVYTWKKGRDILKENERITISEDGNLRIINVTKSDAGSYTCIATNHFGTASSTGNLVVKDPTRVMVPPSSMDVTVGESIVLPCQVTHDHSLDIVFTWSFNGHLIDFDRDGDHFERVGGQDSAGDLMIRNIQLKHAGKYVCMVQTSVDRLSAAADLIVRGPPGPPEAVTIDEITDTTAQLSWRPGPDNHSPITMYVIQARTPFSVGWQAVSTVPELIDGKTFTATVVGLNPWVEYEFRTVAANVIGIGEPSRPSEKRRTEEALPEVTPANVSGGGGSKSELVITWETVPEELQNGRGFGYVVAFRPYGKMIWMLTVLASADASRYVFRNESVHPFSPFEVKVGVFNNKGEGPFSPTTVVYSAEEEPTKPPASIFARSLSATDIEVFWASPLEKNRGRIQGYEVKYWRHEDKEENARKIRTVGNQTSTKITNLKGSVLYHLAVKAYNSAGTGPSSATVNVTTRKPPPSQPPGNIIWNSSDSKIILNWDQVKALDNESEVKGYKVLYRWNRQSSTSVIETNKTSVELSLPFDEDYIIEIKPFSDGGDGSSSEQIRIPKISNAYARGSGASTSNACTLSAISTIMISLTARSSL
# Chain of UniProt Q9H9E3 (Q9H9E3 whole entry, looked up): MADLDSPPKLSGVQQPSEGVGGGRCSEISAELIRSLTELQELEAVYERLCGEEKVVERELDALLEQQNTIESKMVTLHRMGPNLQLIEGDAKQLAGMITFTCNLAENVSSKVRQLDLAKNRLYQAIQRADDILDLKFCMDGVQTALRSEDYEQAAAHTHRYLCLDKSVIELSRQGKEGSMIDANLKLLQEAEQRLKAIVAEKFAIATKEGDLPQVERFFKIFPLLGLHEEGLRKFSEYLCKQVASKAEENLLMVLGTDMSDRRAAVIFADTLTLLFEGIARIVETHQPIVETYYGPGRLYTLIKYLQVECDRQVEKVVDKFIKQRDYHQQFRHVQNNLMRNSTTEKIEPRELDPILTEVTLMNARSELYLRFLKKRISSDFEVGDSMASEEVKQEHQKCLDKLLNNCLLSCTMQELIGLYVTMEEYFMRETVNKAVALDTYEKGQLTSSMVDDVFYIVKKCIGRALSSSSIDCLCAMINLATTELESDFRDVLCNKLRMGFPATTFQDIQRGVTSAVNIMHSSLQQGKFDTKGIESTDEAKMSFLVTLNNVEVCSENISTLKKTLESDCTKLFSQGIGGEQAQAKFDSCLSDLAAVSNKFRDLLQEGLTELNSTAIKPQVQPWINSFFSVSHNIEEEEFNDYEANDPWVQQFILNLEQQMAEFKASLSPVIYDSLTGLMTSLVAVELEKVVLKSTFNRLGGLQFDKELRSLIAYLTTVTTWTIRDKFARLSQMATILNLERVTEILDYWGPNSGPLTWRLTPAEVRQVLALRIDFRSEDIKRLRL
# Chain of UniProt P17661 (P17661 whole entry, looked up): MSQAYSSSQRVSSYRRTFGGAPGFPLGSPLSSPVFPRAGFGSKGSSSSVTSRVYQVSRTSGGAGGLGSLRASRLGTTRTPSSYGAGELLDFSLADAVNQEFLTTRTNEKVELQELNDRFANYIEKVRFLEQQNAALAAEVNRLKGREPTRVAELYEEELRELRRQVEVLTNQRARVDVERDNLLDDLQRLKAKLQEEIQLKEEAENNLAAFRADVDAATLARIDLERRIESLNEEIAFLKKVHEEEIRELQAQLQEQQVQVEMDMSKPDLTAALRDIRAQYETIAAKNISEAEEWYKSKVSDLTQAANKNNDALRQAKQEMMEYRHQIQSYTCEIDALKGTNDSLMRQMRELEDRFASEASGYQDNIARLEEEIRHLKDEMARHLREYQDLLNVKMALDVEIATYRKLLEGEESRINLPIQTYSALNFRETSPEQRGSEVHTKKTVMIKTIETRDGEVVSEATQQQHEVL
# Chain of UniProt Q92989 (Q92989 whole entry, looked up): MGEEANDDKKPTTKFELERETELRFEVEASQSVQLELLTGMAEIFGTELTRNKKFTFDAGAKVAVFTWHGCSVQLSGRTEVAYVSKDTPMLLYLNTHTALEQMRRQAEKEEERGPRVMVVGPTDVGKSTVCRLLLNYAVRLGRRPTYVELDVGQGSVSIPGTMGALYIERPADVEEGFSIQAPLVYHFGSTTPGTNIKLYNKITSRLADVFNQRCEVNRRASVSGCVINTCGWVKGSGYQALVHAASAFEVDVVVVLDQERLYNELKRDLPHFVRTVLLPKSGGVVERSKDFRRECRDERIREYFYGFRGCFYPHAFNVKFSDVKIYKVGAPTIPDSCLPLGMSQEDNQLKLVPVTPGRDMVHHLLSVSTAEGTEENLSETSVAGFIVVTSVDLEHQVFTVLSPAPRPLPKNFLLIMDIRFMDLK
# Chain of UniProt O60716 (O60716 whole entry, looked up): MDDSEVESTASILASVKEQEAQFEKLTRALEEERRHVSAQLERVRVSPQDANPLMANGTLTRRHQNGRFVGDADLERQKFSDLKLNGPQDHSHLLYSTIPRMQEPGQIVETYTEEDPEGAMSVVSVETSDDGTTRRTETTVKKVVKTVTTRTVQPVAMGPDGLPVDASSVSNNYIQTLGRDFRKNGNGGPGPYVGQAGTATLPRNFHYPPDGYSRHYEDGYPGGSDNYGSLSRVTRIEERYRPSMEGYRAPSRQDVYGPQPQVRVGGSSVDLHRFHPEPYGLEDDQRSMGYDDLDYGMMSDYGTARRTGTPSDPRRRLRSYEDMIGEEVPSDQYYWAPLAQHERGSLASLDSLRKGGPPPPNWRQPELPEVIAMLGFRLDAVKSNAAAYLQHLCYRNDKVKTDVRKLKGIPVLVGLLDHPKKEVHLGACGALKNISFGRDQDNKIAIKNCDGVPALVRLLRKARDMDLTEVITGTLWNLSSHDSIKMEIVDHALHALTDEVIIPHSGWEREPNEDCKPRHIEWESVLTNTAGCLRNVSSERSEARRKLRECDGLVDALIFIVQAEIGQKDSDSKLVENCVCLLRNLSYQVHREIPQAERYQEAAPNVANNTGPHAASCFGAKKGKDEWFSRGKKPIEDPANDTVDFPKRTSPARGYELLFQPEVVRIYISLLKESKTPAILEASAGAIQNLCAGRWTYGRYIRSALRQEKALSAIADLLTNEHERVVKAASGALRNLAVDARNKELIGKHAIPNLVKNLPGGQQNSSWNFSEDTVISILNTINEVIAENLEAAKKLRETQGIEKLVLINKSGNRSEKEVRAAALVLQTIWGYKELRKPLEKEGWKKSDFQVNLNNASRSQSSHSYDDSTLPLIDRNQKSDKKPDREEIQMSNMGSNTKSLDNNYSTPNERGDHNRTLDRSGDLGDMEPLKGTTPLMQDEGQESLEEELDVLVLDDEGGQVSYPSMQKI
# Chain of UniProt O75534 (O75534 whole entry, looked up): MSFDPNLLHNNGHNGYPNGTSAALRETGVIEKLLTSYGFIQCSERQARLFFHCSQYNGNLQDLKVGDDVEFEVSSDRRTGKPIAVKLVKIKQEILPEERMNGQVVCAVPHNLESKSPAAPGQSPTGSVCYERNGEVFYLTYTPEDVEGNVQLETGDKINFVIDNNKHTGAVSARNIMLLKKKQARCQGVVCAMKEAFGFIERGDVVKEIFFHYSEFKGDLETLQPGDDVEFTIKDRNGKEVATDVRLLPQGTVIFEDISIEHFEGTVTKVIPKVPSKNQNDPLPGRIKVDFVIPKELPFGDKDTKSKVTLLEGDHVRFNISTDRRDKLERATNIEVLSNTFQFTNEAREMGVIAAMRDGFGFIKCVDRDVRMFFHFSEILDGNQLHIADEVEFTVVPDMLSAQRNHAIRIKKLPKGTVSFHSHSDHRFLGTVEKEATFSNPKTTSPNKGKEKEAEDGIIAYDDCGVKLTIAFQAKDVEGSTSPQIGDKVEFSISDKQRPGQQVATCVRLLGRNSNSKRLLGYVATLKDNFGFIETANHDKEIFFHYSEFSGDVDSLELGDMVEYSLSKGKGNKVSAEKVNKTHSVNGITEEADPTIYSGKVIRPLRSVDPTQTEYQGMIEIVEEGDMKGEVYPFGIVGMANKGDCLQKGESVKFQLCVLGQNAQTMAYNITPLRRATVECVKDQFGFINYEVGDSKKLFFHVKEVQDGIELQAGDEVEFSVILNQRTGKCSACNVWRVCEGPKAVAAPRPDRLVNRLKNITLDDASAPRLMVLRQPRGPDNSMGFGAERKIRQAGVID
# Chain of UniProt Q16850 (Q16850 whole entry, looked up): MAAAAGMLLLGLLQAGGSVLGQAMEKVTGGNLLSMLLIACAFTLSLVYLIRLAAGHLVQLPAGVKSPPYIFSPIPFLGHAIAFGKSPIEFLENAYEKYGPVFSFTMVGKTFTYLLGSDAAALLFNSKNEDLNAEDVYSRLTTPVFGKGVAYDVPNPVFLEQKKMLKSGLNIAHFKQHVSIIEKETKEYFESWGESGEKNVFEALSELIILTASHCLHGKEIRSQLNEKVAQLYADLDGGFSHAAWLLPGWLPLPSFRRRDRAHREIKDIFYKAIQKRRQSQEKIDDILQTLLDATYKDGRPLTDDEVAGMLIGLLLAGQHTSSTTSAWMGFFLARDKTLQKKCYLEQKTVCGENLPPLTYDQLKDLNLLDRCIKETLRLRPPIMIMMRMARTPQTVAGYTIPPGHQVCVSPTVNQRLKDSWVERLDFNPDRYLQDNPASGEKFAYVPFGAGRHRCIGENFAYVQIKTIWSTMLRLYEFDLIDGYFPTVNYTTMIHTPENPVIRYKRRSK
Target,log2 fold change [1],log2 fold change [2],log2 fold change [3],log2 fold change [4],log2 fold change [5]
CYP2S1 isoform 2 (UniProt Q96SQ9),0.014,0.067,-0.027,-0.025,0.055
CKAP5 (UniProt Q14008),-0.013,-0.269 (active),0.011,0.002,0.005
CHORDC1 (UniProt Q9UHD1),0.001,-0.014,-0.019,-0.009,0
DDX20 (UniProt Q9UHI6),0.007,-0.348 (active),0.069,0.022,-0.008
CLCN3 (UniProt P51790),-0.165,-0.171,0.118,-0.245,0.025
CYP51A1 (UniProt Q16850),-0.065,0.017,-0.084,0.864 (active),0.024
CNOT4 isoform 9 (UniProt O95628),0.036,0.098,0.044,-0.031,0.009
CSDE1 isoform 4 (UniProt O75534),-0.004,-0.33 (active),0.015,-0.009,0.04
COPZ1 isoform 4 (UniProt P61923),-0.068,0.188,-0.032,0.163,-0.025
CTNND1 isoform 3 (UniProt O60716),-0.017,-0.371 (active),0.034,-0.014,-0.005
DMXL1 (UniProt Q9Y485),0.022,-0.237 (active),0.044,-0.013,0.022
CORO7 isoform 3 (UniProt P57737),-0.045,-0.176,0.042,0.004,0.005
DLD (UniProt P09622),-0.003,-1.96 (active),0.004,0.008,0.01
DCTN1 isoform 4 (UniProt Q14203),0.144,-0.143,-0.027,0.011,-0.085
CMSS1 (UniProt Q9BQ75),0.025,-0.272 (active),0.038,-0.024,-0.013
DNA2 (UniProt P51530),-0.059,-0.448 (active),0.127,-0.027,-0.053
CNP (UniProt P09543),-0.017,-0.298 (active),-0.001,0.059,0.017
CLP1 (UniProt Q92989),0.011,-0.307 (active),0.029,-0.027,0.008
DCP1A (UniProt Q9NPI6),-0.03,-0.234 (active),0.022,0.011,0.027
CUL1 (UniProt Q13616),0.001,0.072,0.006,-0.007,0.009
COG2 (UniProt Q14746),-0.031,-0.315 (active),0.055,0.061,0.058

Target,log2 fold change [1],log2 fold change [2],log2 fold change [3],log2 fold change [4],log2 fold change [5]
COG3 (UniProt Q96JB2),0.011,-0.314 (active),0.123,0.06,-0.017
DNAAF5 (UniProt Q86Y56),0.029,-0.313 (active),0.129,0.02,-0.012
CNTN4 (UniProt Q8IWV2),0.173,-0.026,-0.09,0.274,0.06
COTL1 (UniProt Q14019),-0.03,0.147,0,-0.021,0.023
DDB2 (UniProt Q92466),0.054,0.048,-0.022,-0.002,0.019
COG6 (UniProt Q9Y2V7),0.021,-0.254 (active),0.072,0.09,0.026
DPM1 (UniProt O60762),0.05,-0.01,-0.016,-0.011,0.02
CLASP2 isoform 3 (UniProt O75122),0.035,-0.329 (active),-0.033,-0.02,0.005
DOCK10 (UniProt Q96BY6),0,-0.07,0.143,-0.064,0.023
CHMP4A isoform 2 (UniProt Q9BY43),0.011,0.1,-0.027,-0.051,0.019
DCTN1 (UniProt Q14203),0.011,-0.261 (active),-0.003,0.012,0.001
DES (UniProt P17661),0.108,0.097,0.03,0.05,0.027
CNOT6L (UniProt Q96LI5),0.019,-0.032,0.004,0.017,0
CNST (UniProt Q6PJW8),0.051,0.056,-0.028,-0.067,-0.024
DEF6 (UniProt Q9H4E7),0.085,-0.416 (active),0.032,-0.045,0.022
CHURC1 isoform 2 (UniProt Q8WUH1),-0.048,0.285 (active),-0.039,-0.043,-0.128
COASY isoform 2 (UniProt Q13057),0.018,-0.214 (active),0.075,0.006,0.019
COG4 (UniProt Q9H9E3),0.101,-0.333 (active),0.022,-0.022,-0.023
CIP2A (UniProt Q8TCG1),0.043,-0.608 (active),0.055,0.011,0.008
DOCK8 (UniProt Q8NF50),-0.015,-0.489 (active),0.06,0.022,-0.052

# — the supplement of paper PMC10849652
